Results from PubChem BioAssay (NCI).
The panel holds about 83,000 compounds, 20% with a hit somewhere; the sample as a whole holds those more often.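 Interpretation: 100, growth as untreated; towards 0, rising growth inhibition; 0, no net growth; 0 to -100, cell death. Compounds scoring below 10 were considered active.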 Active and inactive are the calls of the source.

What follows are compounds tested on HL-60(TB) leukemia (assay: NCI-60 one-dose screen, 48 h (100 = growth as untreated, 0 = no growth, -100 = all killed)). Details: 10 µM unless noted.
With `NC(CCl)=NCCC[C@H](N)C(=O)O` the growth was 104% (inactive). For `O=C(/C=C/c1cn(-c2ccccc2)nc1-c1ccccc1)OCc1cn(-c2cccc([N+](=O)[O-])c2)nn1`, the growth was 93% (inactive). For `C#CCN=C[C@]12CC[C@@H](C(=C)C)[C@@H]1[C@H]1CC[C@@H]3[C@@]4(C)CCC(=O)C(C)(C)[C@@H]4CC[C@@]3(C)[C@]1(C)CC2`, the growth was -14.3% (active). In the case of `C[C@@H]1CC[C@@H]2[C@@H]1[C@H](OC(=O)/C=C/c1ccccc1)[C@]1(C3CCCCC3)C[C@@H](NC(=O)CO)[C@@]2(C)O1`, the growth is reported as 104% (inactive). With `COc1ccc(/C(=C2\O[C@@H]([C@H]3COC(C)(C)O3)[C@H]3OC(C)(C)O[C@@H]23)c2cc(OC)c(OC)c(OC)c2)cc1O` the growth was 20.7% (inactive). With `C=CC(=O)N[C@@H](/C=C/C(=O)OCC)Cc1ccc(-c2cc(Cl)cc(Cl)c2)cc1` the growth was -27.4% (active). For `Fc1ccc(-c2nnc(-c3c(-c4ccc(F)cc4)nc4ccccn34)o2)cc1`, the growth was 103% (inactive). For `COc1ccc(C(O)(CCC(C)C)C(CN2CCOCC2)c2ccc(Cl)cc2)cc1` (stereo not given), the growth was 20.9% (inactive). In the case of `COc1ccc(C(=O)Nc2ncc(Cc3ccc(Cl)cc3)s2)cc1`, the growth is reported as -11% (active). `Nc1c(C(=O)Nc2cccc3ccncc23)sc2nc3c(cc12)C(=O)CCC3` was tested, and the growth was 14.7% (inactive). In the case of `CCN(CC)Cc1cc(Nc2c3ccc(Cl)cc3nc3ccc(OC)cc23)ccc1O`, the growth is reported as 72.5% (inactive). `c1ccc2[nH]c(SSc3nc4ncncc4[nH]3)nc2c1` was tested, and the growth was 17.1% (inactive). `CC(=O)Nc1c(C(=O)Nc2ccccc2)sc2nc3c(cc12)C(OC(C)=O)CCC3` (stereo not given) was tested, and the growth was 18.6% (inactive). For `CCC(C)(C)c1cc(O)c(C(C)(C)CC)cc1O`, the growth was -9.67% (active). For `CCCCOc1ccc(/C(C)=N/Nc2cc(C)nc3ccc(Br)cc23)cc1`, the growth was 78.5% (inactive). In the case of `C[n+]1c(/C=C/c2c(O)ccc3ccccc23)ccc2ccccc21`, the growth is reported as 17.9% (inactive). With `O=C(Nc1ccc(Oc2ccc(NC(=O)Nc3ccccc3Cl)cc2)cc1)Nc1ccccc1Cl` the growth was 51.7% (inactive). For `Cc1ccsc1C(NC(=O)c1ccccc1)c1cc(Cl)c2cccnc2c1O` (stereo not given), the growth was 12.4% (inactive). With `CC/C=C\C[C@H](O)C/C=C1/C(=O)C=C[C@@]1(C)C/C=C\CCCC(=O)OC` the growth was 98.9% (inactive). `C=CCn1c(SCC(=O)Nc2ccc(C(=O)/C=C/c3ccc(Cl)cc3)cc2)nnc1-c1ccccc1` was tested, and the growth was 80.9% (inactive). With `COC(=O)c1nc(=S)[nH]c(C(=O)OC)c1C(=O)c1ccc(OC)cc1` the growth was 107% (inactive). In the case of `O=C(/C=C/c1ccc(Br)cc1)c1ccccc1`, the growth is reported as 81.5% (inactive). With `Nc1c(Cl)cc2c(c1Br)C(=O)c1ccccc1C2=O` the growth was 70.7% (inactive). For `O=C1c2c(O)cc(O)cc2-c2c(-c3ccc(O)cc3)oc3cc(O)cc1c23`, the growth was 17% (inactive). In the case of `O=C(/C=C/c1ccccc1)Nc1ncc(Cc2ccccc2)s1`, the growth is reported as -45.3% (active). `COc1ccc(/C(=C\c2cc(OC)c(OC)c(OC)c2)C(=O)N2CCN(c3ccccc3)CC2)cc1O` was tested, and the growth was 106% (inactive). In the case of `CCCCCCCCCCCCCC(=O)C(C)N` (stereo not given), the growth is reported as 14.6% (inactive). For `O=C(NO)c1ccc(Cn2c(=O)n(CCc3ccc(O)cc3)c(=O)c3ccccc32)cc1`, the growth was 89.3% (inactive). For `O=c1c2ccccc2[nH]n1Cc1ccc2c(c1)OCO2`, the growth was 98.4% (inactive). `CC(C)C[C@@H](C(=O)N[C@H](C(=O)OC1CCCC1)c1ccccc1)[C@H](O)C(=O)NO` was tested, and the growth was 35.9% (inactive). `O=S(O)c1cc(Cl)cc(Cl)c1OCc1ccccc1` was tested, and the growth was 109% (inactive). `CCOC(=O)C(O)C(O)(c1ccccc1)c1ccccc1` (stereo not given) was tested, and the growth was 91.1% (inactive). For `C#Cc1cccc(Nc2nc3ccc([N+](=O)[O-])cc3nc2Nc2cccc(C#C)c2)c1`, the growth was -33.9% (active). With `COc1ccc(-c2nnc(NC(=O)CN3CCN(c4cc5c(cc4F)c(=O)c(C(=O)O)cn5C4CC4)CC3)s2)cc1OC` the growth was 111% (inactive). In the case of `COc1cc(CNC(=O)CCCC/C=C/C(C)C)ccc1OCc1cn(-c2cccc([N+](=O)[O-])c2)nn1`, the growth is reported as 109% (inactive). In the case of `N#Cc1c(N)nc(-c2cc(F)cc(C(F)(F)F)c2)nc1-c1ccccc1F`, the growth is reported as 92.8% (inactive). With `CCOC(=O)c1c2c(cn1Cc1ccccc1)-c1oncc1CC2` the growth was 98.6% (inactive). `Cc1cccc(Cl)c1NC(=O)c1ccc2nc(NC(=O)NC3CCN(C)CC3)sc2c1` was tested, and the growth was 123% (inactive). In the case of `N#CC(=C1SCS1)[N+](=O)[O-]`, the growth is reported as -4.02% (active). With `CCN(CC)C(CC(=O)c1ccccc1)C(=O)c1ccccc1` (stereo not given) the growth was 63.5% (inactive).
